PubChem BioAssay
Calls of active or inactive are those of the source.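 How the source made its calls: active means visually confirmed hit in the image check and inhibition above 20%; inconclusive means visually confirmed hit but inhibition not above 20%; inactive means no visual hit in the image check.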

Experiment: inhibitors of E-selectin induction by TNFa, primary screen, imaging, HUVEC, immunofluorescence, MLSMR starter and 10KST1 sets (AID 487);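 on inhibition: signal is fraction of cell area covered by stained E-selectin grains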;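 on nuclei count: 100% = median nuclei count of all wells on the same plate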
Conditions: HUVEC TNFalpha-induced E-selectin immunofluorescence imaging, at 2 µM; inhibition: stronger effect = higher value; nuclei count: measured here: cell number, toxicity

SMILES	nuclei count	inhibition
Cc1cc(C)nc(N(C#N)S(=O)(=O)c2ccccc2Cl)n1	115%	-228% (inactive)
CC1(C)Cc2c(sc3nc(SCC#N)n(C4CCCCC4)c(=O)c23)CO1	154%	51% (inactive)
CN1CCN(C(=O)CSc2nc(-c3cccs3)ccc2C#N)CC1	138%	21.9% (inactive)
O/N=C1\CCc2cc(Cl)ccc21	101%	-24.4% (inactive)
CC(C)CC(C(=O)O)C(C)CC(=O)Nc1ccn(-c2ccccc2)n1 (centres undefined)	150%	-326% (inactive)
CCCOc1ccc(N2C(=O)CC(N(CCC)C(=O)CCC(=O)O)C2=O)cc1 (centres undefined)	204%	-161% (inactive)
CCCCC(C(=O)O)C(C)CC(=O)Nc1cccc(C(=O)O)c1 (centres undefined)	176%	-102% (inactive)
CC(C)C1Cc2c(C#N)c(N)n(C)c(=S)c2CO1 (centres undefined)	134%	-204% (inactive)
O=C(O)CC(NC(=O)COc1ccc(Cl)cc1Cl)C(=O)O (centres undefined)	197%	-11.7% (inactive)
O=C1C(=O)N(CCN2CCOCC2)C(c2ccccn2)/C1=C(/O)c1ccccc1 (centres undefined)	107%	-87.4% (inactive)
C=CCOC(=O)C1=C(C)NC(SCC(=O)N(CC)CC)=C(C#N)C1c1ccco1 (centres undefined)	153%	-137% (inactive)
CN1CCc2c(sc3ncn4nc(-c5ccccc5O)nc4c23)C1	125%	-51.6% (inactive)
CN(C)c1ccc(-c2nn3c(-c4ccc(Cl)cc4)nnc3s2)cc1	147%	-183% (inactive)
O=c1oc2c3c4c(cc2c(C(F)(F)F)c1CCN1CCOCC1)CCCN4CCC3	160%	-59.8% (inactive)
c1ccc(N2CCN(c3nc(-c4ccccn4)nc4ccccc34)CC2)cc1	86.2%	22.4% (inactive)
Fc1ccc2[nH]c3c(N4CCN(Cc5ccc6c(c5)OCO6)CC4)ncnc3c2c1	169%	-93.3% (inactive)
COc1ccc(OCC(=O)N2CCN(C(=O)c3cccc4ccccc34)CC2)cc1	133%	-293% (inactive)
C=CCc1cccc(/C=N/c2ncn[nH]2)c1O	148%	-90.5% (inactive)
COc1cccc2c(=O)c(SC(F)(F)C(F)C(F)(F)F)c(C)[nH]c12 (centres undefined)	105%	-14.2% (inactive)
C=CCOc1nc2c(c(=O)n(Cc3ccc(Cl)c(Cl)c3)c(=O)n2C)n1C	140%	-39.8% (inactive)
COCCNc1cc(C)c(C#N)c2nc3ccccc3n12	108%	-78.8% (inactive)
CC(C)(C)c1cccc(/C=N/O)c1O	140%	-214% (inactive)
O=C(O)C1CSCN1S(=O)(=O)c1cccc2nsnc12 (centres undefined)	120%	-34% (inactive)
CCN=C1SC(C(=O)Nc2ccc(Cl)c(Cl)c2)CC(=O)N1CC (centres undefined)	133%	-56.6% (inactive)
CC1CN(c2oc(-c3cccs3)nc2C#N)CC(C)O1 (centres undefined)	178%	-188% (inactive)

Experiment: DUSP6 inhibitors restoring Erk phosphorylation by chemical complementation, primary imaging in DUSP6-transfected HeLa (AID 609)
Conditions: HeLa MKP-3 transfected, phospho-Erk imaging KS statistic; measured here: cell density z-score; at 10 µM; cells stimulated with TPA for 15 min

SMILES	z-score
CCN1CCCC1Cn1cnc2c([nH]c3ccc(C)cc32)c1=O (centres undefined)	-0.0977
CCOC(=O)CSc1nc(N)c(C#N)c(-c2ccc(OC)cc2)c1C#N	0.441
CCOC(=O)CC1=C(C(=O)OCC)C(c2cc(OC)c(OC)cc2OC)C(C#N)=C(N)O1 (centres undefined)	1.93
CCCOc1ccc(/C(O)=C2/C(=O)C(=O)N(CCN(C)C)C2c2ccncc2)cc1 (centres undefined)	1.88
CN=C1c2c(-c3ccccc3)c3cc(OC)ccc3n2CCN1C	0.562
COCCOC(=O)C1=C(C)NC(SCC(=O)NC(C)(C)C)=C(C#N)C1c1ccco1 (centres undefined)	0.297
c1ccc(-c2nnc3n2N=C(c2ccc4c(c2)OCO4)CS3)nc1	0.439
C=COC(=O)CSc1nc(-c2cccs2)ccc1C#N	-1.42
Cn1c(=O)oc2cc(C(=O)c3ccccc3)ccc21	0.0253
CCOc1nc(SCCOc2ccc(C)cc2)nc(N(C)C)n1	2.72
Cc1ccc(CC2CC(=O)N(c3ccc4c(c3)OCCO4)C2=O)cc1 (centres undefined)	1.49
COC(=O)Cn1cc(C(=O)OC)cc(Br)c1=O	0.966
CCN(CC)CCNC(=O)c1c(C)oc2cc(Br)c(OC)cc12	2.28
N=c1c2c(-c3ccccc3)c(-c3ccccc3)n(Cc3ccccc3)c2ncn1CCCn1ccnc1	-0.862
Cc1cc(C)nc(N(C#N)S(=O)(=O)c2ccccc2Cl)n1	-0.515
CC1(C)Cc2c(sc3nc(SCC#N)n(C4CCCCC4)c(=O)c23)CO1	-1.73
CN1CCN(C(=O)CSc2nc(-c3cccs3)ccc2C#N)CC1	-0.668
O/N=C1\CCc2cc(Cl)ccc21	-3.01
CC(C)CC(C(=O)O)C(C)CC(=O)Nc1ccn(-c2ccccc2)n1 (centres undefined)	1.41
CCCOc1ccc(N2C(=O)CC(N(CCC)C(=O)CCC(=O)O)C2=O)cc1 (centres undefined)	-1.24

SMILES	z-score
CCCCC(C(=O)O)C(C)CC(=O)Nc1cccc(C(=O)O)c1 (centres undefined)	0.159
CC(C)C1Cc2c(C#N)c(N)n(C)c(=S)c2CO1 (centres undefined)	-0.967
O=C(O)CC(NC(=O)COc1ccc(Cl)cc1Cl)C(=O)O (centres undefined)	0.18
O=C1C(=O)N(CCN2CCOCC2)C(c2ccccn2)/C1=C(/O)c1ccccc1 (centres undefined)	-0.264
C=CCOC(=O)C1=C(C)NC(SCC(=O)N(CC)CC)=C(C#N)C1c1ccco1 (centres undefined)	-0.539
CN1CCc2c(sc3ncn4nc(-c5ccccc5O)nc4c23)C1	0.947
CN(C)c1ccc(-c2nn3c(-c4ccc(Cl)cc4)nnc3s2)cc1	0.167
O=c1oc2c3c4c(cc2c(C(F)(F)F)c1CCN1CCOCC1)CCCN4CCC3	-0.81
c1ccc(N2CCN(c3nc(-c4ccccn4)nc4ccccc34)CC2)cc1	-1.22
Fc1ccc2[nH]c3c(N4CCN(Cc5ccc6c(c5)OCO6)CC4)ncnc3c2c1	0.499
COc1ccc(OCC(=O)N2CCN(C(=O)c3cccc4ccccc34)CC2)cc1	-0.479
C=CCc1cccc(/C=N/c2ncn[nH]2)c1O	-0.648
COc1cccc2c(=O)c(SC(F)(F)C(F)C(F)(F)F)c(C)[nH]c12 (centres undefined)	0.112
C=CCOc1nc2c(c(=O)n(Cc3ccc(Cl)c(Cl)c3)c(=O)n2C)n1C	1.05
COCCNc1cc(C)c(C#N)c2nc3ccccc3n12	-2.44
CC(C)(C)c1cccc(/C=N/O)c1O	2.16
O=C(O)C1CSCN1S(=O)(=O)c1cccc2nsnc12 (centres undefined)	-0.369
CCN=C1SC(C(=O)Nc2ccc(Cl)c(Cl)c2)CC(=O)N1CC (centres undefined)	1.74
CC1CN(c2oc(-c3cccs3)nc2C#N)CC(C)O1 (centres undefined)	-0.465
